A short description of test [1]: qHTS for Inhibitors of Plasmodium falciparum (7G8) proliferation (AID 504316). Note: nearly all actives have a fitted effect of over 65% in size. The essentials:
(§1)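 Erythrocytes infected with P. falciparum line (0.3% parasitemia, 2.5% hematocrit final) incubated with compounds 72 h at 37 °C, 5% CO2; SYBR Green lysis buffer added, fluorescence read next day. Normalized to 0.29 uM artemisinin and DMSO.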

Test [2] is described as follows: qHTS for Inhibitors of Plasmodium falciparum (CP250) proliferation (AID 504320). An outline of the steps: as §1
(In general: qHTS replaces the single test concentration by a dilution series.)

Test [3] addresses Atrial natriuretic peptide receptor 1 (Homo sapiens) (UniProt P16066). Nature of the test: Natriuretic polypeptide receptor (hNpr1) antagonism - Pilot CMLD screen (AID 1347052; calls by dose curve;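 note: cGMP level read as GloSensor luciferase luminescence after agonist stimulation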).
The nature of test [4]: qHTS for Inhibitors of Plasmodium falciparum (HB3) proliferation (AID 504318). Note: nearly all actives have a fitted effect of over 60% in size. The essentials: as §1

Our source for the Potency values is PubChem BioAssay (NCATS).

Inconclusive results are not listed. Unmarked numbers belong to inactive results. The source made the active and inactive calls. Unless noted, calls come from the whole dose curve; as a rule, active = well fitted curve in the direction sought with a large enough effect; inconclusive = small, poorly fitted or top-dose-only effect, or another doubt; inactive = no such curve, though single readings can be large; an effect the other way counts as inactive or inconclusive.
Potency is the fitted concentration of half-maximal effect.

Sequence of Atrial natriuretic peptide receptor 1 (Homo sapiens) (P16066 whole entry, looked up): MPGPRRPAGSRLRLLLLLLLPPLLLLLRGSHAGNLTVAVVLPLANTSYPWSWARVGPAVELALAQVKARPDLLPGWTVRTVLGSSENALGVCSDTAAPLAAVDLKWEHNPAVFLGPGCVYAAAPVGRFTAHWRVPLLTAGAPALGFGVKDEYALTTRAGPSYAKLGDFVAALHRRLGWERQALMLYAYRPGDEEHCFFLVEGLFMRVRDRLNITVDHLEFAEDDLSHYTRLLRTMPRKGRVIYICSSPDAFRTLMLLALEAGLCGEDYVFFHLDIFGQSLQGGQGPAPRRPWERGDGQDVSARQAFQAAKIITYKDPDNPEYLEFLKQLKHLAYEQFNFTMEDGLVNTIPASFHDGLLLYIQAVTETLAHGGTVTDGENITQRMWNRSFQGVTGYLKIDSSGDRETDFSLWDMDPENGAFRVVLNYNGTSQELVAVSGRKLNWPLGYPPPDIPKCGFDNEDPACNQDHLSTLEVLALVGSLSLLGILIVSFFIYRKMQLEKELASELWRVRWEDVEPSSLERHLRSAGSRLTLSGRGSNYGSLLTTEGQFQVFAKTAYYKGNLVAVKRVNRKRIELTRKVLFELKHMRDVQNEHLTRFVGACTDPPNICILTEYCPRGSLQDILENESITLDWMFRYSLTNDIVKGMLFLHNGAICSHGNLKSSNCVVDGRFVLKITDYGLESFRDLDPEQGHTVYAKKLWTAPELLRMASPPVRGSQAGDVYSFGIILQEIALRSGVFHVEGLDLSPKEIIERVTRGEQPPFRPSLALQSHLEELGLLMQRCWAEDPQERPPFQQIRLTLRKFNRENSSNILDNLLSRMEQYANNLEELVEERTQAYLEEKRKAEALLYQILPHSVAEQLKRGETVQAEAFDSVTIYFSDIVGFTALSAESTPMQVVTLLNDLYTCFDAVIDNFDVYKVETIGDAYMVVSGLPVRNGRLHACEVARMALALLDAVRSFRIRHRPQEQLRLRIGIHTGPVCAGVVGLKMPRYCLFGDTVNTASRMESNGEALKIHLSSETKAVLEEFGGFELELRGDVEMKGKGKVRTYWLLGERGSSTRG

As for `C=CC[C@](C)(O)c1ccccc1`, the Potency in test [1] is 1.51 µM (active). In addition, the Potency result in test [2] and in test [3] was “inactive” each time.
For `CCCCc1nc2c(c3c1C[C@H](C)OC3)CN(S(=O)(=O)c1ccccc1C(=O)OC)CC2`, the Potency result in test [1], in test [2] and in test [3] was “inactive” in each case.
Turning to `CC1(C)CC(=O)C2=C(C1)O[C@@]1(CCCCN3C(=O)c4ccccc4C3=O)Cc3c(ccc4ccccc34)[C@H]2O1`, the Potency in test [1] is 1.51 µM (active). The Potency result in test [2] and in test [3] was “inactive” in each case.
Consider `COc1ccc(O[C@H]2C=C[C@@H](c3ccccc3)O[C@H]2CON=C(C)CCN2CCCCc3nc(C)c(C)cc32)cc1`, for which, in test [1], the Potency is 1.51 µM (active). In addition, the Potency result in test [2] and in test [3] was “inactive” in each case.
With `COC(=O)C1=C(C(=O)OC)[C@@H]2N(Cc3ccccc3)c3ccccc3[C@@]23CCC(=O)N(CCc2ccccn2)C3=N1`, the Potency in test [1] was 1.51 µM (active). Besides, the Potency result in test [2] and in test [3] was “inactive” throughout.
For `COc1ccc([C@]23Cc4cc(C#N)ccc4[C@H](O2)c2c(cc(C)n(Cc4ccccc4)c2=O)O3)cc1`, in test [1], the Potency is 1.69 µM (active). Also, the Potency entry in test [2] and in test [3] was “inactive” each time.
Turning to `CC(C)(C)OC(=O)N1CCC[C@@H]1C(O)(c1ccccc1)c1ccccc1`, the Potency result in test [1], in test [2] and in test [3] was “inactive” throughout.
Consider `C=COC[C@H]1CN2[C@H](c3ccc(Br)cc3)[C@H](C)CC[C@H]2C(=O)O1`, for which the Potency result in test [1] and in test [3] was “inactive” each time. Also, in test [2], the Potency is 1.9 µM (active).
For the molecule `CC(C)=CCN1C(=O)[C@]2(OCCC=C[C@H]2C)c2c(Br)cccc21`, the Potency entry in test [1], in test [2] and in test [3] was “inactive” each time.
For the molecule `C=CC[C@@H]1C=C[C@H](ON=C(C)CCN2CCc3nc(CC)c(CC)cc3C2)[C@H](CO)O1`, the Potency in test [1] was 1.69 µM (active). The Potency result in test [2] and in test [3] was “inactive” throughout.
As for `COc1cccc(CO[C@H]2C=C[C@@H](c3ccccc3)O[C@H]2CBr)c1`, the Potency entry in test [1], in test [2] and in test [3] was “inactive” each time.
In the case of `COC(=O)C12C[C@@H](C)C3C(C)C(c4ccccc4C31)N2C(=O)C(F)(F)F` (stereo not given in full), the Potency entry in test [1], in test [2] and in test [3] was “inactive” in each case.
For the molecule `COC(=O)C1=C(C(=O)OC)[C@@H]2N(C)c3ccccc3[C@@]23C[C@@H](C(=O)OC)N(C(=O)c2cc(C)oc2C)C3=N1`, the Potency result in test [1], in test [2] and in test [3] was “inactive” each time.
Regarding `COC(=O)C(C(=O)OC)[C@@H]1O[C@@]23COCC[C@]2(C)[C@@H]3c2ccccc21`, the Potency result in test [1], in test [4], in test [2] and in test [3] was “inactive” in each case.
As to `COc1cc2c(cc1OC)[C@@H]1O[C@](c3ccsc3)(C2)Oc2cc(C)n(Cc3ccccc3)c(=O)c21`, the results for the Potency in test [1] and in test [3] were 1.51 µM (active) and 0.531 µM (active), respectively. Besides, in test [2], the Potency entry is “inactive”.
For `Brc1ccc2c(c1)c1cc(Br)ccc1n2CC1CO1` (stereo not given) the same measures were 1.69 µM (active), “inactive” and “inactive”.
Consider `COC(=O)C1=C(C(=O)OC)[C@@H]2N(Cc3ccccc3)c3ccccc3[C@@]23CCC(=O)N(CC2CC2)C3=N1`, for which the Potency in test [4] was 3.29 µM (active). Moreover, the Potency entry in test [3] is “inactive”.
With `CCCCn1c(C)cc2c(c1=O)[C@H]1O[C@](CCCC)(Cc3cc(C#N)ccc31)O2`, the Potency in test [1] is 1.9 µM (active). The Potency entry in test [2] and in test [3] was “inactive” in each case.
For the molecule `CCCC[C@]12Cc3cc(C#N)ccc3[C@H](O1)c1c(cc(C)n(Cc3ccccc3)c1=O)O2`, the Potency in test [1] is 1.69 µM (active). The Potency result in test [2] and in test [3] was “inactive” each time.
On to `CC(C)=CCN1C(=O)[C@@]2(CC(C)=CC[C@@H](COc3ccccc3)O2)c2ccccc21`, for which the Potency in test [1] was 2.69 µM (active). Moreover, the Potency result in test [2] and in test [3] was “inactive” in each case.
Consider `FC(F)(F)c1cc(NC(=S)Nc2ccc3ccccc3c2)cc(C(F)(F)F)c1`, for which the Potency in test [4] was 2.13 µM (active). Besides, the Potency result in test [3] was “inactive”.
For `COC(=O)C1=C(C)N(Cc2ccccc2)C(=S)NC1c1cccc(C(F)(F)F)c1` (stereo not given), the Potency entry in test [1], in test [4], in test [2] and in test [3] was “inactive” in each case.
For the molecule `CCc1cc2c(nc1CC)CCN(CCC(C)=NO[C@@H](C)c1cn([C@H](CO)Cc3ccccc3)nn1)C2`, the Potency in test [1] was 1.69 µM (active). In addition, the Potency entry in test [2] and in test [3] was “inactive” each time.
For the molecule `CCN1C(=NCc2cc(OC)c(OC)c(OC)c2)NC(c2cccc(F)c2)C(C(=O)OC)=C1C` (stereo not given), the Potency in test [1] is 0.849 µM (active). In addition, the Potency entry in test [2] and in test [3] was “inactive” throughout.
In the case of `CCc1cc2c(nc1CC)CCN(CCC(C)=NO[C@H](C)c1cn([C@H](CO)Cc3ccccc3)nn1)C2`, the Potency in test [1] was 1.51 µM (active). Further, the Potency entry in test [2] and in test [3] was “inactive” throughout.
In the case of `COC(=O)C1=C(C)N(Cc2ccccc2)C(=NCc2ccc3c(c2)OCO3)NC1CCc1ccccc1` (stereo not given), the Potency entry in test [1], in test [2] and in test [3] was “inactive” throughout.
Turning to `COC(=O)C1=C(C)N(Cc2ccccc2)C(=NCCc2cccnc2)NC1c1ccccc1` (stereo not given), the Potency entry in test [4] and in test [3] was “inactive” in each case.
Consider `O=C1CCCC2=C1[C@H]1O[C@](CCCCN3C(=O)c4ccccc4C3=O)(Cc3ccccc31)O2`, for which, in test [1], the Potency was 1.9 µM (active). Moreover, the Potency result in test [2] and in test [3] was “inactive” each time.
Take `N#Cc1ccc2c(c1)C[C@]1(CCCCN3C(=O)c4ccccc4C3=O)Oc3c(c(=O)oc4ccc(F)cc34)[C@@H]2O1`: the Potency in test [1] was 1.51 µM (active). In addition, the Potency entry in test [2] and in test [3] was “inactive” each time.
As for `C=CCOCCC=C1c2ccccc2[C@@H](OC)[C@@H]1C`, the Potency in test [1] is 1.51 µM (active). Besides, the Potency result in test [2] and in test [3] was “inactive” throughout.
Consider `O=C1c2ccccc2C(=O)N1CCCC[C@]12Cc3ccccc3[C@H](O1)c1c(c3ccccc3oc1=O)O2`, for which the Potency in test [1] is 1.51 µM (active); in test [2], 1.69 µM (active). For the same molecule, the Potency result in test [3] is “inactive”.
Consider `CCCNC(=O)OC[C@H]1O[C@H](CCON=C(C)CCC(=O)OC[C@H]2O[C@H](C#Cc3ccccc3)C=C[C@H]2Oc2ccc(C)cc2)C=C[C@H]1Oc1ccc(OC)cc1`, for which the Potency entry in test [1], in test [2] and in test [3] was “inactive” each time.
